Assay [1] in a line: qHTS assay to identify small molecule agonists of the hypoxia (HIF-1) signaling pathway - cell viability counter screen (AID 1224844; calls by dose curve; further: nearly all actives have a fitted effect of over 50% in size; further: potency means the concentration at half of the fitted maximal effect). In outline:
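Cells (HRE-bla ME-180, 2,000 per well) sat 5 hrs at 37C, got compound for 17 hrs, were read for CCF4-AM FRET, and were finally lysed with CellTiter-Glo for a 30 min room-temperature luminescence read.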
Background: In qHTS, concentration-response curves come from the screen itself.

Assay [2] can be described thus: qHTS assay to identify small molecule agonists of H2AX - cell viability counter screen (AID 1224847; calls by dose curve; further: top concentration of the series differs between compounds; nearly all actives have a fitted effect of over 30% in size). Put shortly:
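Cytotoxicity counter screen in wild-type CHO-K1 cells: a 3 hr compound treatment at 37C across 15 concentrations, followed by CellTiter-Glo luminescence to gauge viable cells.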

Assay [3] in a line: qHTS assay to identify small molecule agonists of the estrogen related receptor (ERR) signaling pathway from Tox21 library (AID 1224849; calls by dose curve; further: nearly all actives have a fitted effect of over 15% in size). To be noted: ERR reporter cell line, ONE-Glo luciferase, 18 h; at 92.4 µM (top of the series) unless noted. In outline: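 Screening used an NTP-provided ERR luciferase cell line. Compounds in DMSO were added 6 h after seeding and left 18 h at 37 C before a 30 min ONE-Glo step and luminescence reading.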

Assay [4] is described as follows: qHTS RealTime-Glo MT Cell Viability Assay in HEK293 cells - 32 hour (AID 1224868). Further: nearly all actives have a fitted effect of over 50% in size. Further: potency means the concentration at half of the fitted maximal effect. Put shortly: (§1)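 Homogeneous bioluminescent viability format in HEK293 cells (600 cells/well). Following 5 h at 37 C/5% CO2, 23 nL compound was pintooled; the signal was measured repeatedly during 40 h incubation.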
A short description of assay [5]: A CellTox Green Cytotoxicity Assay to monitor cytotoxicity in HEK293 cells - 0 hour (AID 1224869). Further: nearly all actives have a fitted effect of over 50% in size. In outline:
(§2)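 Fluorescence intensity, read at 0, 8, 16, 24, 32 and 40 h of compound treatment, reflected dye binding to DNA of dead HEK293 cells; compounds (23 nL, DMSO) were added 5 h after plating cells with reagent.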

Assay [6] in a line: qHTS RealTime-Glo MT Cell Viability Assay in HepG2 cells - 40 hour (AID 1224870). Further: nearly all actives have a fitted effect of over 50% in size. Further: potency means the concentration at half of the fitted maximal effect. Put shortly: (§3)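 HepG2 cells mixed with RealTime-Glo MT reagents (NanoLuc plus cell-permeant prosubstrate) were seeded at 600 cells/well, incubated 5 h at 37 C/5% CO2, then pinned with compounds in DMSO; nonlytic luminescence tracked viability during 40 h treatment.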
A short description of assay [7]: A CellTox Green Cytotoxicity Assay to monitor cytotoxicity in HEK293 cells - 40 hour (AID 1224871). Further: nearly all actives have a fitted effect of over 45% in size. In outline:
as §2

Assay [8] can be described thus: qHTS RealTime-Glo MT Cell Viability Assay in HEK293 cells - 16 hour (AID 1224872). Further: nearly all actives have a fitted effect of over 50% in size. Further: potency means the concentration at half of the fitted maximal effect. In outline:
as §1

Assay [9] in a line: qHTS RealTime-Glo MT Cell Viability Assay in HepG2 cells - 8 hour (AID 1224873). Further: nearly all actives have a fitted effect of over 55% in size. Further: potency means the concentration at half of the fitted maximal effect. In outline: as §3
Assay [10] in a line: qHTS RealTime-Glo MT Cell Viability Assay in HEK293 cells - 40 hour (AID 1224874). Further: nearly all actives have a fitted effect of over 50% in size. Further: potency means the concentration at half of the fitted maximal effect. To be noted: RealTime-Glo luminescence; max response: hits give low values. In outline: (§4)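 Viable HEK293 cells reduce a cell-permeant prosubstrate; the product diffuses out and is consumed by NanoLuc in the medium to give light. Compounds went in after a 5 h incubation and plates were read over the treatment course.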

Assay [11] in a line: A CellTox Green Cytotoxicity Assay to monitor cytotoxicity in HEK293 cells - 24 hour (AID 1224875). Further: nearly all actives have a fitted effect of over 45% in size. In outline: as §2
A short description of assay [12]: A CellTox Green Cytotoxicity Assay to monitor cytotoxicity in HepG2 cells - 16 hour (AID 1224876). Further: nearly all actives have a fitted effect of over 45% in size. In outline: (§5)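 Using 1536-well format, dye-containing HepG2 suspension was seeded, allowed 5 h at 37 C/5% CO2, dosed by pintool with compounds, positive and negative controls, and imaged for fluorescence across 40 h.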
A short description of assay [13]: qHTS RealTime-Glo MT Cell Viability Assay in HepG2 cells - 32 hour (AID 1224877). Further: nearly all actives have a fitted effect of over 55% in size. Further: potency means the concentration at half of the fitted maximal effect. Put shortly:
(§6)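 Cell number in HepG2 cultures estimated from NanoLuc luminescence generated by metabolic reduction of a prosubstrate by living cells. The homogeneous, nonlytic format allowed repeated reads at 0, 8, 16, 24, 32 and 40 h of compound exposure.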

Assay [14] can be described thus: A CellTox Green Cytotoxicity Assay to monitor cytotoxicity in HepG2 cells - 24 hour (AID 1224878). Further: nearly all actives have a fitted effect of over 45% in size. In outline:
as §5

Assay [15] is described as follows: A CellTox Green Cytotoxicity Assay to monitor cytotoxicity in HepG2 cells - 40 hour (AID 1224879). Further: nearly all actives have a fitted effect of over 40% in size. Further: potency means the concentration at half of the fitted maximal effect. In outline:
as §5

Assay [16] is described as follows: qHTS RealTime-Glo MT Cell Viability Assay in HEK293 cells - 0 hour (AID 1224880). Put shortly:
as §4

Assay [17] in a line: qHTS assay to identify small molecule agonists of the hypoxia (HIF-1) signaling pathway (AID 1224846; active means well fitted activation curve with a large enough effect in the signal ratio in the repeat runs, not every such curve was filed as active; the % refers to the signal ratio). In outline:
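A low-serum medium (0.5% dialyzed FBS) holding 2,000 HRE-bla ME-180 cells per well is preincubated for 5 hrs, dosed with compounds by pintool, and kept a further 17 hrs at 37C, 5% CO2 before CCF4-AM FRET detection of beta-lactamase.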

Assay [18] is described as follows: qHTS assay to identify small molecule antagonists of the estrogen related receptor (ERR) signaling pathway from Tox21 library (AID 1224848). Further: nearly all actives have a fitted effect of over 50% in size. Further: potency means the concentration at half of the fitted maximal effect. Put shortly: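 Cells: ERR line, 2,000/well; 6 h preincubation 37 C/5% CO2. Cpd in DMSO via pin tool; 18 h, 37 C. ONE-Glo, 30 min RT, luminescence.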
A short description of assay [19]: qHTS RealTime-Glo MT Cell Viability Assay in HepG2 cells - 24 hour (AID 1224867). Further: nearly all actives have a fitted effect of over 50% in size. Further: potency means the concentration at half of the fitted maximal effect. In outline:
as §6

Unmarked numbers belong to inactive results. Results filed as inconclusive are left out. Activity calls are given as the source filed them. Unless noted, the call rests on the fitted dose curve; in most records, active means well fitted curve in the direction sought with a large enough effect in the repeat runs; inconclusive means weak or mixed curves; inactive means no such curve, though single readings can be large; an effect the other way counts as inactive or inconclusive.

Experimental findings from PubChem BioAssay (Tox21) are described below.
On the % scale 0 is the no-effect control and ±100 the full control effect.

On to `C=C1c2cccc(O)c2C(O)=C2C(=O)[C@]3(O)C(O)=C(C(N)=O)C(=O)[C@@H](N(C)C)[C@@H]3[C@@H](O)[C@H]12`, for which the Potency entry in assay [1], in [2], in assay [4], in [5], in assay [6] and in assay [7] was “inactive” throughout. Also, the Potency result in assay [8], in [9], in assay [11], in [12], in assay [13] and in assay [14] was “inactive” each time. Moreover, the Potency entry in assay [15] and in assay [16] was “inactive” throughout. The activity change, positive = activation in [3] is -14.2% [at 42.5 µM]. The max response in assay [10] was 3.62%.

Consider `Oc1cccc(Nc2ccccc2)c1`, for which the Potency entry in [1], in assay [5], in assay [6], in assay [7], in assay [9] and in assay [11] was “inactive” in each case. Moreover, the Potency entry in assay [12], in [14], in assay [15] and in assay [16] was “inactive” each time. Moreover, the result in [17] was inactive. Moreover, the Potency in assay [4] was 14.4 µM (active); in assay [8], 22.8 µM (active); in assay [10], 12.8 µM (active).

As for `COC(=O)c1nc(Cl)c(Cl)nc1N`, the Potency in assay [1] was 13.4 µM (active); in assay [18] it was 29.8 µM (active); in assay [4], 5.35 µM (active); in assay [6], 12 µM (active); in assay [8], 12 µM (active); in [10], 4.77 µM (active). Moreover, the Potency in assay [13] was 10.7 µM (active). Also, in assay [3], the activity change, positive = activation was -72.9% [at 42.5 µM]. Besides, the Potency entry in assay [5] and in [16] was “inactive” each time.

For `CCCC(=O)C(=O)O`, the Potency entry in assay [1], in assay [2], in assay [19], in assay [4], in [5] and in [6] was “inactive” each time. Moreover, the Potency result in assay [8], in [9], in assay [11], in assay [12], in assay [13] and in [14] was “inactive” throughout. In addition, the Potency result in assay [15] and in [16] was “inactive” each time. Moreover, the max response in assay [10] is 13.4%.

With `O=C1NC(=O)c2cc([N+](=O)[O-])ccc21`, the Potency result in [1], in assay [2], in assay [19], in assay [4], in assay [5] and in assay [7] was “inactive” each time. Moreover, the Potency result in [8], in [9], in [11], in assay [12], in assay [13] and in assay [14] was “inactive” each time. In addition, the Potency entry in assay [15] and in [16] was “inactive” in each case. The compound was called inactive in assay [17]. For the same compound, the max response in assay [10] is 2.79%.

On to `O=C1c2ccccc2C(=O)C1c1nc2ccccc2c(Br)c1O`, for which the Potency result in [1], in [2], in assay [19], in assay [5], in assay [6] and in assay [8] was “inactive” each time. The Potency result in assay [9], in assay [11] and in assay [16] was “inactive” each time. Also, in assay [10], the max response was 21.2%. Besides, the Potency in assay [15] was 4.9 µM (active).

For the compound `O=c1c(O)c(-c2ccc(O)cc2)oc2cc(O)cc(O)c12`, the Potency result in assay [1], in assay [18], in assay [19], in [5], in assay [6] and in [7] was “inactive” each time. The Potency entry in [9], in assay [11], in assay [12], in assay [13], in assay [14] and in [15] was “inactive” each time. For the same compound, the Potency entry in assay [16] was “inactive”. For the same compound, the activity change, positive = activation in [3] is 4.05% [at 42.5 µM].

As to `CCOc1ccc(Cc2nccc3cc(OCC)c(OCC)cc23)cc1OCC`, the Potency entry in assay [1], in assay [5], in [7], in [11], in [12] and in assay [14] was “inactive” in each case. The Potency entry in assay [16] was “inactive”. The Potency in [19] is 12 µM (active); in assay [8], 9.52 µM (active); in assay [9] it was 12 µM (active); in [10] it was 5.35 µM (active); in [15] it was 7.56 µM (active).
